An excerpt weighted towards active compounds, which were near 3.3% of everything screened.
esBAF inh: SWI/SNF esBAF complex inhibition; mouse ES cells, Bmi1-luciferase knock-in reporter, 24 h; 100% = twice the neutral-well signal; reporter increase, % at 12.5 µM; hit rate 2% among 350,000; AID 602393; in the data active = activation above about 40%;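 also: 0% = median of the plate's neutral control wells and 100% = double that signal; a rise in the Bmi1 reporter signal indicates esBAF inhibition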
Statin myotox sup: protects C2C12 myotubes from simvastatin toxicity; ATP luminescence, 48 h; scaled: DMSO 0, geranylgeraniol control 100; rescue of ATP level, % at 7.49 µM; hit rate 0.78% among 330,000;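 active = mean ATP rescue above about 67%, or every replicate alone reaching that limit, limit read from the data, passing the limit was not always enough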;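 also: myotubes were challenged with 10 µM simvastatin during compound exposure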
Wnt act: activators of Wnt/beta-catenin signaling. Wnt/beta-catenin reporter cell assay, activator, plate reader. activation, % at 9.35 µM. hit rate 1.2% among 300,000; in the data active = activation above about 30%, passing the limit was not always enough;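 also: 0% = neutral control wells and 100% = positive control wells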
GAA850 FXN act: increases GAA850 frataxin promoter reporter activity | HEK293 lucGAA850 FXN promoter luciferase reporter, 24 h; percent of 10 µM SAHA response | hit rate 0.56% among 360,000 | activation, % at 6 µM;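 active = activation above the average of all compounds screened plus 3 SD, cutoff fixed separately per campaign, cut at about 7.5% in these data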;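 also: 0% = DMSO wells and 100% = 10 µM SAHA wells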
MITF act: MITF TRPM1 promoter activation in melanoma cells | hit rate 0.75% among 300,000 | SK-MEL-5 TRPM1-promoter luciferase, 24 h; % of positive control, neutral wells = 0 | activation, % at 12.5 µM;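 active = mean activation of at least 80% with every replicate also reaching 80%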;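 also: 0% = neutral control wells and 100% = parthenolide positive control wells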
GAA30 FXN cntr: activates GAA30 frataxin promoter, counter-screen for GAA850 activators. activation, % at 6 µM. HEK293 lucGAA30 FXN promoter luciferase, 24 h; DMSO = 0%, 5 µM ipriflavone = 100%. shares compounds with GAA850 FXN act. hit rate 66% among 1,900;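 active = mean activation above the mean of solvent-only control wells plus 3 SD, cut at about 22% in these data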;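 also: counterscreen of GAA850 promoter hits where activity marks nonselective or luminescence artifacts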
FXN GAA850 conf: confirmation of GAA850 frataxin (FXN) promoter activators. shares compounds with GAA850 FXN act. HEK293 lucGAA850 FXN promoter luciferase reporter, 24 h; 100% = activation by SAHA. activation, % at 6 µM. hit rate 86% among 1,900;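 active = mean activation above a set limit taken from the primary screen, cut at about 8% in these data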;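 also: 0% = DMSO wells and 100% = 10 µM SAHA wells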
* hit, by the source's call; ? = inconclusive; · = not tested or not shown.

SMILES	esBAF inh	Statin myotox sup	Wnt act	GAA850 FXN act	MITF act	GAA30 FXN cntr	FXN GAA850 conf
Cc1cc(Cl)n2c(nc3cc(F)c(F)cc32)c1C#N	·	·	-22	15*	-98	-51	29*
Cc1cc(Nc2ccc(Cl)cc2)nc(NCc2ccccc2)n1	·	·	·	14*	-15	17	10*
Cn1c(=O)[nH]c(=O)c2c1nc([N+](=O)[O-])n2Cc1ccccc1	·	·	-12	8.5*	-99	-121	-30
COc1ccc(-c2csc(-c3cccnc3)n2)cc1C	51*	-8	10	9.5*	76	88*	32*
Cc1ccc(NC(=O)CSCC(=O)Nc2cc(C(F)(F)F)ccc2N2CCOCC2)cc1	·	·	·	11*	11	25*	11*
COCC(=O)Nc1ccc2c(c1)[C@H]1C[C@@H](CC(=O)OC)O[C@H](CO)[C@H]1O2	-2	-2	·	·	·	·	·
Cc1ccc(N/C=C2\CCCCC2=O)nc1	20	2	1	6	45	·	·
Clc1ccccc1-c1nnc2sc(-c3ccc(Br)o3)nn12	13	19	0	-1	4	·	·
O=C(c1cc2ccccc2oc1=O)N1CCOCC1	49*	-3	35*	7.7*	63	102*	34*
CC(C)(C)c1ccc(Cn2nnc3c(=O)[nH]c(C4CCN(C(=O)Cc5cccs5)CC4)nc32)cc1	9	112*	·	8.3*	1	2	10*
CC(=O)Nc1ccc2c(c1)C(=O)N(C)[C@H]1CC[C@H](CC(=O)NCc3ccc(F)cc3)O[C@H]1CO2	-3	9	·	·	·	·	·
COc1ccc(CN(C)C[C@@H]2Oc3c(NS(=O)(=O)c4ccc(OC)cc4)cccc3C(=O)N([C@H](C)CO)C[C@H]2C)cc1	-5	16	·	·	·	·	·
O=C(Nc1cccc(Cl)c1)c1ccccc1	42*	-4	20	7.7*	78	76*	20*
Clc1ccc(-c2cnc3cccnn23)cc1	50*	0	0	9.0*	·	38*	15*
O=C1/C(=C/c2ccccc2)Oc2cc(OC(=O)N3CCOCC3)ccc21	-12	-12	·	7.8*	14	62*	24*
CNC[C@H]1Oc2c(NC(=O)Nc3ccc4c(c3)OCO4)cccc2C(=O)N([C@H](C)CO)C[C@H]1C	-6	-23	·	·	·	·	·
O=C(/C=C/c1ccc(O)c(O)c1)c1ccccc1O	·	·	47*	13*	65	75*	35*
C=C1CCN([C@@H](Cc2ccccc2)C(=O)Nc2ccc(OC)cc2)S(=O)(=O)c2ccccc21	-2	-98	17	12*	3	29*	13*
Cc1ccc(-c2ccc3c(c2)O[C@H](CN(C)Cc2ccncc2)[C@H](C)CN([C@H](C)CO)S3(=O)=O)cc1	-6	-21	·	·	·	·	·
O=C1C(=C2CCCCC2)SC(=S)N1Cc1ccco1	-3	1	-4	-4	-13	·	·
C/C=C/c1ccc2c(c1)O[C@H](CN(C)Cc1ccncc1)[C@@H](C)CN([C@@H](C)CO)S2(=O)=O	0	10	·	·	·	·	·
Cc1cc(C)cc(C(=O)Nc2ccc(N3CCCC3)cc2)c1	·	·	9	4	18	·	·
COc1ccc2cc(-c3csc(-c4cccnc4)n3)ccc2c1	59*	1	·	8.1*	?	92*	37*
CCCCOC(=O)Nc1ccc2c(C)cc(=O)oc2c1	68*	7	59*	7.7*	·	120*	39*

Assay outcomes from PubChem BioAssay.
